Assay results: PubChem BioAssay (NCI)
Compounds without any hit were thinned out: in the full panel of roughly 83,000, 20% have a hit.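 Assay: single dose, 48 h. Readout: percent growth (0 = no net growth; negative = cell death). Active: <10.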 Calls of active or inactive are those of the source.

Legend:
Test in all cases: NCI-60 one-dose screen, 48 h (100 = growth as untreated, 0 = no growth, -100 = all killed)
Details in all cases: 10 µM unless noted
NCI-H23 lung = test system: NCI-H23 lung
NCI-H226 lung = test system: NCI-H226 lung
NCI-H322M lung = test system: NCI-H322M lung
HOP-62 NSCLC = test system: HOP-62 NSCLC
NCI-H460 lung = test system: NCI-H460 lung
HOP-92 NSCLC = test system: HOP-92 NSCLC
NCI-H522 lung = test system: NCI-H522 lung
A549/ATCC NSCLC = test system: A549/ATCC NSCLC
786-0 renal = test system: 786-0 renal
COLO 205 colon = test system: COLO 205 colon
DU-145 prostate = test system: DU-145 prostate
K-562 leukemia = test system: K-562 leukemia
MALME-3M melanoma = test system: MALME-3M melanoma
MDA-MB-231 breast = test system: MDA-MB-231 breast
RXF 393 renal = test system: RXF 393 renal
SF-268 CNS = test system: SF-268 CNS
UACC-257 melanoma = test system: UACC-257 melanoma
M14 melanoma = test system: M14 melanoma
SF-295 CNS = test system: SF-295 CNS
SF-539 CNS = test system: SF-539 CNS

Measured: growth

CC12CC(=O)C3(SC#N)C(CCC4=CC(=O)CCC43C)C1CCC2=O (stereo not drawn)
inactive: NCI-H23 lung 99.1% | NCI-H226 lung 94.1% | NCI-H322M lung 96% | HOP-62 NSCLC 106% | NCI-H460 lung 96.2% | HOP-92 NSCLC 90.7% | A549/ATCC NSCLC 107% | 786-0 renal 90% | COLO 205 colon 66% | DU-145 prostate 46.2% | K-562 leukemia 89% | MALME-3M melanoma 50.2% | MDA-MB-231 breast 100% | RXF 393 renal 56.5% | SF-268 CNS 101% | UACC-257 melanoma 75.9% | M14 melanoma 89%
active: NCI-H522 lung -3.58%

C[C@]12CC[C@H]3[C@@H](CC[C@]4(O)C[C@@H](O[C@@H]5O[C@H](CO)[C@@H](O[C@@H]6OC[C@@H](O)[C@H](O)[C@H]6O)[C@H](O)[C@H]5O)CC[C@]34C=O)[C@@]1(O)CC[C@@H]2C1=CC(=O)OC1
inactive: HOP-92 NSCLC 43.7% | COLO 205 colon 17.8% | MDA-MB-231 breast 42.2% | M14 melanoma 23.8%
active: NCI-H23 lung -37.1% | NCI-H226 lung -2.96% | NCI-H322M lung -13.2% | HOP-62 NSCLC -68.4% | NCI-H460 lung -9.57% | NCI-H522 lung -35.2% | A549/ATCC NSCLC -89.8% | 786-0 renal 0.0388% | DU-145 prostate -62.4% | K-562 leukemia 4.28% | MALME-3M melanoma -25% | RXF 393 renal -19.4% | SF-268 CNS -44.6% | SF-295 CNS 8.52% | UACC-257 melanoma -3.23%

C=CCCCN=C=S
inactive: NCI-H23 lung 82% | NCI-H226 lung 94.9% | NCI-H322M lung 80.7% | HOP-62 NSCLC 76.1% | NCI-H460 lung 47.9% | HOP-92 NSCLC 92% | NCI-H522 lung 38% | A549/ATCC NSCLC 75.2% | 786-0 renal 93.4% | COLO 205 colon 91.2% | DU-145 prostate 60.5% | K-562 leukemia 59.8% | MALME-3M melanoma 76.7% | MDA-MB-231 breast 68.3% | RXF 393 renal 80% | SF-268 CNS 77.4% | SF-295 CNS 92.4% | UACC-257 melanoma 62.5% | M14 melanoma 60.9%

CCCCOc1ccc(C(N)Cc2ccccc2)cc1 (stereo not drawn)
active: COLO 205 colon -43.2%
inactive: NCI-H23 lung 104% | NCI-H226 lung 112% | NCI-H322M lung 92.4% | HOP-62 NSCLC 107% | NCI-H460 lung 95.5% | HOP-92 NSCLC 41% | NCI-H522 lung 93% | A549/ATCC NSCLC 90% | 786-0 renal 75.3% | DU-145 prostate 109% | K-562 leukemia 54.2% | MALME-3M melanoma 106% | MDA-MB-231 breast 75.1% | RXF 393 renal 104% | SF-268 CNS 85.4% | SF-295 CNS 113% | SF-539 CNS 102% | M14 melanoma 87.1%

C[N+]12CN3CN(CN(C3)C1)C2
inactive: NCI-H23 lung 94.3% | NCI-H226 lung 103% | NCI-H322M lung 110% | HOP-62 NSCLC 88% | NCI-H460 lung 107% | HOP-92 NSCLC 71% | NCI-H522 lung 94.5% | A549/ATCC NSCLC 98.8% | 786-0 renal 104% | COLO 205 colon 99.4% | DU-145 prostate 119% | K-562 leukemia 198% | MALME-3M melanoma 111% | MDA-MB-231 breast 133% | RXF 393 renal 111% | SF-268 CNS 106% | SF-295 CNS 117% | SF-539 CNS 102% | M14 melanoma 103%

N#C[Se]Cc1cc(-c2ccccc2)n(-c2ccc(S(N)(=O)=O)cc2)n1
active: NCI-H23 lung -18% | NCI-H226 lung -29.1% | NCI-H322M lung -5.66% | HOP-62 NSCLC -87.3% | NCI-H460 lung -56.8% | HOP-92 NSCLC -61.3% | NCI-H522 lung -7.38% | A549/ATCC NSCLC -33.1% | 786-0 renal -24.7% | COLO 205 colon -83.4% | DU-145 prostate -85.6% | K-562 leukemia 4.33% | MALME-3M melanoma -47% | MDA-MB-231 breast -68.3% | RXF 393 renal -3.45% | SF-268 CNS -59.8% | SF-295 CNS -55.8% | UACC-257 melanoma -70.2% | M14 melanoma -62.2%

CC(C)CCC(=O)O[C@H]1CC[C@H]2[C@@H]3CCC4=CC(=O)CC[C@]4(C)[C@H]3CC[C@]12C
inactive: NCI-H23 lung 95.2% | NCI-H226 lung 97.5% | NCI-H322M lung 93.4% | HOP-62 NSCLC 102% | NCI-H460 lung 98.7% | HOP-92 NSCLC 112% | NCI-H522 lung 93.3% | A549/ATCC NSCLC 96% | 786-0 renal 105% | COLO 205 colon 106% | DU-145 prostate 96.5% | K-562 leukemia 98.2% | MALME-3M melanoma 84.2% | MDA-MB-231 breast 98.2% | RXF 393 renal 107% | SF-268 CNS 93.1% | SF-295 CNS 102% | SF-539 CNS 96% | M14 melanoma 98.9%

CCN(CC)CCOC(=O)C(OC(C)C)(c1ccccc1)c1ccccc1
inactive: NCI-H23 lung 99.1% | NCI-H226 lung 100% | NCI-H322M lung 99.6% | HOP-62 NSCLC 94.8% | NCI-H460 lung 100% | HOP-92 NSCLC 80.1% | NCI-H522 lung 82.3% | A549/ATCC NSCLC 96.9% | 786-0 renal 88.2% | COLO 205 colon 98% | DU-145 prostate 98.8% | K-562 leukemia 97.3% | MALME-3M melanoma 101% | MDA-MB-231 breast 99.3% | RXF 393 renal 98.5% | SF-268 CNS 93% | SF-295 CNS 109% | SF-539 CNS 111% | M14 melanoma 110%

CC1=C(CCCNS(C)(=O)=O)C2=C(C)C3(CC3)[C@@](C)(O)C(=O)C2=C1
active: NCI-H23 lung -35.1% | NCI-H226 lung -44% | NCI-H322M lung -3.8% | HOP-62 NSCLC -20.5% | NCI-H460 lung 1% | HOP-92 NSCLC -25.7% | NCI-H522 lung 6.89% | A549/ATCC NSCLC 2.7% | 786-0 renal -17.6% | COLO 205 colon -61% | DU-145 prostate 4.13% | MALME-3M melanoma -63.1% | MDA-MB-231 breast -3.41% | RXF 393 renal -75.6% | SF-268 CNS 8.41% | SF-295 CNS 2.69% | SF-539 CNS -38.6% | M14 melanoma -51.3%
inactive: K-562 leukemia 106%

CC(=O)OCC1O[C@@H]([S-])C(OC(C)=O)[C@H](OC(C)=O)[C@@H]1OC(C)=O.[Au+].c1ccc(CN2[CH-]N(Cc3ccccc3)C(c3ccccc3)=C2c2ccccc2)cc1
active: HOP-92 NSCLC -7.44% | NCI-H522 lung -47.6% | K-562 leukemia 1.59% | MALME-3M melanoma -30.2% | MDA-MB-231 breast -29.4% | RXF 393 renal -52.3%
inactive: NCI-H23 lung 28.5% | NCI-H226 lung 72.5% | NCI-H322M lung 82.7% | HOP-62 NSCLC 92.8% | NCI-H460 lung 62% | A549/ATCC NSCLC 76.3% | 786-0 renal 40.1% | COLO 205 colon 13.8% | DU-145 prostate 68.5% | SF-268 CNS 33.4% | SF-539 CNS 70.7% | UACC-257 melanoma 65.5% | M14 melanoma 48.5%

CC(CC1CCCCC1)NCc1ccccc1 (stereo not drawn)
inactive: NCI-H23 lung 85.7% | NCI-H226 lung 101% | NCI-H322M lung 95% | HOP-62 NSCLC 102% | NCI-H460 lung 105% | HOP-92 NSCLC 80.1% | NCI-H522 lung 94.6% | A549/ATCC NSCLC 98.2% | 786-0 renal 99.9% | COLO 205 colon 103% | DU-145 prostate 108% | K-562 leukemia 109% | MALME-3M melanoma 88.9% | MDA-MB-231 breast 97.3% | RXF 393 renal 99.6% | SF-268 CNS 103% | SF-295 CNS 93.6% | SF-539 CNS 103% | M14 melanoma 90.2%

COc1ccc(C(=O)c2sc3nc4c(cc3c2N)N2CCC4CC2)cc1OC
inactive: NCI-H23 lung 92.5% | NCI-H226 lung 65.2% | NCI-H322M lung 107% | HOP-62 NSCLC 72.9% | NCI-H460 lung 103% | NCI-H522 lung 82.4% | A549/ATCC NSCLC 94.8% | 786-0 renal 90.9% | COLO 205 colon 97.1% | DU-145 prostate 103% | K-562 leukemia 73.3% | MALME-3M melanoma 93% | MDA-MB-231 breast 66.9% | RXF 393 renal 85.6% | SF-268 CNS 105% | SF-295 CNS 88.9% | UACC-257 melanoma 111% | M14 melanoma 109%
active: HOP-92 NSCLC 6.56%

CCOC(=O)C(Cc1ccc(N(CCCl)CCCl)cc1)NC(=O)C(CC(C)C)NC(C)=O (stereo not drawn)
inactive: NCI-H23 lung 17.1% | NCI-H226 lung 50% | NCI-H322M lung 97.1% | HOP-62 NSCLC 41% | HOP-92 NSCLC 24.6% | A549/ATCC NSCLC 49.4% | DU-145 prostate 14.3% | K-562 leukemia 12.6% | MDA-MB-231 breast 51.6% | SF-539 CNS 13.2% | UACC-257 melanoma 24.2%
active: NCI-H460 lung 1.65% | NCI-H522 lung -73.1% | 786-0 renal 9.46% | COLO 205 colon -29.3% | MALME-3M melanoma -33% | RXF 393 renal -15.5% | SF-268 CNS 5.5% | M14 melanoma -4.57%

CN(C)C(=O)Oc1ccccc1-c1ccccc1
inactive: NCI-H23 lung 102% | NCI-H226 lung 96.4% | NCI-H322M lung 111% | HOP-62 NSCLC 98.6% | NCI-H460 lung 109% | HOP-92 NSCLC 95.7% | NCI-H522 lung 101% | A549/ATCC NSCLC 87.7% | 786-0 renal 106% | COLO 205 colon 103% | DU-145 prostate 111% | K-562 leukemia 89.5% | MALME-3M melanoma 110% | MDA-MB-231 breast 110% | SF-268 CNS 102% | SF-295 CNS 97.4% | SF-539 CNS 103% | M14 melanoma 103%

Cc1ccc(C(=O)NCCCOc2ccc(N)cc2Cl)cc1S(=O)(=O)F
inactive: NCI-H23 lung 98.9% | NCI-H226 lung 89% | NCI-H322M lung 87.2% | HOP-62 NSCLC 89.1% | NCI-H460 lung 102% | HOP-92 NSCLC 96.6% | NCI-H522 lung 73.5% | A549/ATCC NSCLC 90.1% | 786-0 renal 86% | COLO 205 colon 105% | DU-145 prostate 107% | K-562 leukemia 91.9% | MALME-3M melanoma 87.6% | MDA-MB-231 breast 106% | SF-268 CNS 102% | SF-295 CNS 86.3% | SF-539 CNS 103% | UACC-257 melanoma 87.1% | M14 melanoma 97.8%
